PubChem BioAssay AID1159580 (chemical genetic matrix, 2015)
“And” between values parts separate entries of the source, which are not always exact repeats. Equal values may be shown once. Among all 5,500 compounds or so, about 2,000 (36%) were called active. Not shown: some 18% with an inconclusive outcome. No stated cut-off is given here; in the data, active means normalized growth mostly below about 0.91 (no sharp cut-off); inconclusive means no clear call, values can overlap the other calls; inactive means mostly above about 0.92. Some of the results follow.

Assay: chemical genetic growth profiling, strain panel (AID 1159580);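 further: tested at 20 µM; growth read once vehicle control cultures reached saturation at 30 °C; 1 = growth at the plate median or of vehicle wells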
Details: S. cerevisiae deletion strains, growth OD

Question: For `C/C(=C\CO)CC[C@H](C)CCC[C@H](C)CCCC(C)C`, which normalized growth (locus YAL021C, strain ccr4, stronger effect = lower value) is on record?
Answer: 1.12 [resistant] (active)

Question: What about the normalized growth (locus YAL026C, strain drs2, stronger effect = lower value) of the same compound?
Answer: 1.12 [resistant] (active)

Question: And the normalized growth (locus YAL030W, strain snc1, stronger effect = lower value)?
Answer: 1.13 [resistant] (active)

Question: And the normalized growth (locus YBL061C, strain skt5, stronger effect = lower value)?
Answer: 0.97 (inactive)

Question: And the normalized growth (locus YBR009C, strain hhf1, stronger effect = lower value)?
Answer: 1.12 [resistant] (active)

Question: What about the normalized growth (locus YBR021W, strain FUR4, stronger effect = lower value) of the same compound?
Answer: 1 (inactive)

Question: What about the normalized growth (locus YBR023C, strain chs3, stronger effect = lower value) of the same compound?
Answer: 0.974 (inactive)

Question: What about the normalized growth (locus YBR171W, strain sec66, stronger effect = lower value) of the same compound?
Answer: 1.11 (inactive)

Question: And the normalized growth (locus YBR229C, strain ROT2, stronger effect = lower value)?
Answer: 1.04 (inactive)

Question: And the normalized growth (locus YBR231C, strain swc5, stronger effect = lower value)?
Answer: 0.976 (inactive)

Question: What about the normalized growth (locus YBR279W, strain paf1, stronger effect = lower value) of the same compound?
Answer: 0.993 (inactive)

Question: And the normalized growth (locus YCL011C, strain gbp2, stronger effect = lower value)?
Answer: 1.14 [resistant] (active)

Question: What about the normalized growth (locus YCL016C, strain dcc1, stronger effect = lower value) of the same compound?
Answer: 0.976 (inactive)

Question: What about the normalized growth (locus YCL029C, strain bik1, stronger effect = lower value) of the same compound?
Answer: 1.08 (inactive)

Question: And the normalized growth (locus YCL061C, strain MRC1, stronger effect = lower value)?
Answer: 1.11 [resistant] (active)

Question: What about the normalized growth (locus YCL069W, strain vba3, stronger effect = lower value) of the same compound?
Answer: 1.11 [resistant] (active)

Question: And the normalized growth (locus YCR088W, strain abp1, stronger effect = lower value)?
Answer: 1.12 [resistant] (active)

Question: What about the normalized growth (locus YDL005C, strain med2, stronger effect = lower value) of the same compound?
Answer: 1.14 [resistant] (active)

Question: And the normalized growth (locus YDL035C, strain GPR1, stronger effect = lower value)?
Answer: 1.07 (inactive)

Question: And the normalized growth (locus YDL040C, strain nat1, stronger effect = lower value)?
Answer: 0.973 (inactive)

Question: What about the normalized growth (locus YDL074C, strain BRE1, stronger effect = lower value) of the same compound?
Answer: 1.1 (inactive)

Question: And the normalized growth (locus YDL101C, strain DUN1, stronger effect = lower value)?
Answer: 1.08 (inactive)

Question: What about the normalized growth (locus YDL185W, strain tfp1, stronger effect = lower value) of the same compound?
Answer: 1.11 [resistant] (active)

Question: And the normalized growth (locus YDL192W, strain arf1, stronger effect = lower value)?
Answer: 1.13 [resistant] (active)

Question: What about the normalized growth (locus YDR001C, strain nth1, stronger effect = lower value) of the same compound?
Answer: 1.13 [resistant] (active)

Question: What about the normalized growth (locus YDR069C, strain doa4, stronger effect = lower value) of the same compound?
Answer: 1.15 [resistant] (active)

Question: What about the normalized growth (locus YDR101C, strain arx1, stronger effect = lower value) of the same compound?
Answer: 1.11 [resistant] (active)

Question: What about the normalized growth (locus YDR137W, strain rgp1, stronger effect = lower value) of the same compound?
Answer: 0.93 (inactive)

Question: And the normalized growth (locus YDR150W, strain NUM1, stronger effect = lower value)?
Answer: 1.1 [resistant] (active)

Question: What about the normalized growth (locus YDR159W, strain sac3, stronger effect = lower value) of the same compound?
Answer: 1.05 (inactive)

Question: What about the normalized growth (locus YDR162C, strain NBP2, stronger effect = lower value) of the same compound?
Answer: 1.11 (inactive)

Question: And the normalized growth (locus YDR195W, strain ref2)?
Answer: 1.09 (inactive)

Question: What about the normalized growth (locus YDR297W, strain sur2, stronger effect = lower value) of the same compound?
Answer: 1.13 [resistant] (active)

Question: What about the normalized growth (locus YDR318W, strain mcm21, stronger effect = lower value) of the same compound?
Answer: 1.13 [resistant] (active)

Question: And the normalized growth (locus YDR334W, strain swr1, stronger effect = lower value)?
Answer: 1.14 [resistant] (active)

Question: And the normalized growth (locus YDR335W, strain msn5, stronger effect = lower value)?
Answer: 1.13 [resistant] (active)

Question: And the normalized growth (locus YDR388W, stronger effect = lower value)?
Answer: 1.12 [resistant] (active)

Question: And the normalized growth (locus YDR392W, strain spt3, stronger effect = lower value)?
Answer: 1.11 (inactive)

Question: And the normalized growth (locus YDR502C, strain sam2, stronger effect = lower value)?
Answer: 1.16 [resistant] (active)

Question: And the normalized growth (locus YEL003W, strain gim4, stronger effect = lower value)?
Answer: 1.13 [resistant] (active)

Question: What about the normalized growth (locus YEL037C, strain rad23, stronger effect = lower value) of the same compound?
Answer: 1.13 [resistant] (active)

Question: What about the normalized growth (locus YEL061C, strain CIN8 (second series), stronger effect = lower value) of the same compound?
Answer: 1.14 [resistant] (active)

Question: And the normalized growth (locus YEL061C, strain CIN8, stronger effect = lower value)?
Answer: 1.09 [resistant] (active)

Question: And the normalized growth (locus YER015W, strain faa2, stronger effect = lower value)?
Answer: 1.12 [resistant] (active)

Question: And the normalized growth (locus YER016W, strain bim1, stronger effect = lower value)?
Answer: 0.97 (inactive)

Question: And the normalized growth (locus YER110C, stronger effect = lower value)?
Answer: 1.14 [resistant] (active)

Question: What about the normalized growth (locus YER111C, strain swi4, stronger effect = lower value) of the same compound?
Answer: 1.06 (inactive)

Question: And the normalized growth (locus YER155C, strain BEM2 (second series), stronger effect = lower value)?
Answer: 1.07 (inactive)

Question: And the normalized growth (locus YER155C, strain BEM2, stronger effect = lower value)?
Answer: 1.02 (inactive)

Question: What about the normalized growth (locus YER167W, strain BCK2, stronger effect = lower value) of the same compound?
Answer: 1.01 (inactive)

Question: And the normalized growth (locus YFR010W, strain ubp6, stronger effect = lower value)?
Answer: 1.18 [resistant] (active)

Question: And the normalized growth (locus YGL078C, strain dbp3, stronger effect = lower value)?
Answer: 1.13 [resistant] (active)

Question: What about the normalized growth (locus YGL086W, strain mad1, stronger effect = lower value) of the same compound?
Answer: 1.09 [resistant] (active)

Question: What about the normalized growth (locus YGL167C, strain pmr1, stronger effect = lower value) of the same compound?
Answer: 0.962 (inactive)

Question: And the normalized growth (locus YGL173C, strain kem1, stronger effect = lower value)?
Answer: 1.1 [resistant] (active)

Question: What about the normalized growth (locus YGL227W, strain vid30, stronger effect = lower value) of the same compound?
Answer: 1.12 [resistant] (active)

Question: What about the normalized growth (locus YGL240W, strain doc1, stronger effect = lower value) of the same compound?
Answer: 1.13 [resistant] (active)

Question: And the normalized growth (locus YGL248W, strain PDE1, stronger effect = lower value)?
Answer: 1.06 (inactive)

Question: What about the normalized growth (locus YGL253W, strain hxk2, stronger effect = lower value) of the same compound?
Answer: 1.12 [resistant] (active)

Question: What about the normalized growth (locus YGR078C, strain PAC10, stronger effect = lower value) of the same compound?
Answer: 1.13 (inactive)

Question: And the normalized growth (locus YGR135W, strain pre9, stronger effect = lower value)?
Answer: 1.15 [resistant] (active)

Question: What about the normalized growth (locus YGR229C, strain SMI1, stronger effect = lower value) of the same compound?
Answer: 1.14 (inactive)

Question: What about the normalized growth (locus YGR252W, strain gcn5, stronger effect = lower value) of the same compound?
Answer: 1.1 (inactive)

Question: And the normalized growth (locus YHR013C, strain ard1, stronger effect = lower value)?
Answer: 0.945 (inactive)

Question: And the normalized growth (locus YHR027C, strain rpn1, stronger effect = lower value)?
Answer: 1.14 [resistant] (active)

Question: What about the normalized growth (locus YHR030C, strain SLT2, stronger effect = lower value) of the same compound?
Answer: 1.09 [resistant] (active) and 0.974 (inactive)

Question: And the normalized growth (locus YHR079C, strain IRE1 (second series), stronger effect = lower value)?
Answer: 1.13 [resistant] (active)

Question: What about the normalized growth (locus YHR079C, strain IRE1, stronger effect = lower value) of the same compound?
Answer: 0.966 (inactive)

Question: What about the normalized growth (locus YHR094C, strain hxt1, stronger effect = lower value) of the same compound?
Answer: 1.14 [resistant] (active)

Question: What about the normalized growth (locus YHR129C, strain ARP1, stronger effect = lower value) of the same compound?
Answer: 1.08 (inactive)

Question: And the normalized growth (locus YHR142W, strain chs7, stronger effect = lower value)?
Answer: 1.09 (inactive)

Question: And the normalized growth (locus YHR200W, strain rpn10, stronger effect = lower value)?
Answer: 1.13 [resistant] (active)

Question: And the normalized growth (locus YIL066C, strain RNR3, stronger effect = lower value)?
Answer: 1.09 (inactive)

Question: And the normalized growth (locus YIL073C, strain SPO22, stronger effect = lower value)?
Answer: 1.25 (inactive)

Question: What about the normalized growth (locus YIL125W, strain kgd1, stronger effect = lower value) of the same compound?
Answer: 1.12 [resistant] (active)

Question: And the normalized growth (locus YIR030C, strain dcg1, stronger effect = lower value)?
Answer: 1.13 [resistant] (active)

Question: What about the normalized growth (locus YJL092W, strain hpr5, stronger effect = lower value) of the same compound?
Answer: 1.13 [resistant] (active)

Question: What about the normalized growth (locus YJL095W, strain BCK1 (second series), stronger effect = lower value) of the same compound?
Answer: 1.02 (inactive)

Question: What about the normalized growth (locus YJL095W, strain BCK1, stronger effect = lower value) of the same compound?
Answer: 1.1 (inactive) and 0.966 (inactive)

Question: What about the normalized growth (locus YJL115W, strain asf1, stronger effect = lower value) of the same compound?
Answer: 1.14 [resistant] (active)

Question: And the normalized growth (locus YJL129C, strain trk1, stronger effect = lower value)?
Answer: 1.09 (inactive)

Question: What about the normalized growth (locus YJL134W, strain LCB3, stronger effect = lower value) of the same compound?
Answer: 1.09 [resistant] (active)

Question: And the normalized growth (locus YJL154C, strain vps35, stronger effect = lower value)?
Answer: 1.13 [resistant] (active)

Question: What about the normalized growth (locus YJL164C, strain tpk1, stronger effect = lower value) of the same compound?
Answer: 1.13 [resistant] (active)

Question: And the normalized growth (locus YJL166W, strain qcr8, stronger effect = lower value)?
Answer: 1.13 [resistant] (active)

Question: What about the normalized growth (locus YJL168C, strain set2, stronger effect = lower value) of the same compound?
Answer: 1.13 [resistant] (active)

Question: What about the normalized growth (locus YJL187C, strain SWE1 (second series), stronger effect = lower value) of the same compound?
Answer: 1.1 (inactive)

Question: What about the normalized growth (locus YJL187C, strain SWE1, stronger effect = lower value) of the same compound?
Answer: 1.07 (inactive)

Question: And the normalized growth (locus YJR043C, strain POL32, stronger effect = lower value)?
Answer: 1.12 (inactive)
